Assay results reported in ChEMBL document CHEMBL1961873, “Compounds: GSK PKIS; Assays: Nanosyn kinase panel” (2012).

Legend:
[1] = target: T1, Inhibitor of nuclear factor kappa-B kinase subunit epsilon (Homo sapiens) (UniProt Q14164); conditions: at 1 µM;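 also: reported values are averaged percent inhibition figures against human IKKε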
T1 sequence (whole entry): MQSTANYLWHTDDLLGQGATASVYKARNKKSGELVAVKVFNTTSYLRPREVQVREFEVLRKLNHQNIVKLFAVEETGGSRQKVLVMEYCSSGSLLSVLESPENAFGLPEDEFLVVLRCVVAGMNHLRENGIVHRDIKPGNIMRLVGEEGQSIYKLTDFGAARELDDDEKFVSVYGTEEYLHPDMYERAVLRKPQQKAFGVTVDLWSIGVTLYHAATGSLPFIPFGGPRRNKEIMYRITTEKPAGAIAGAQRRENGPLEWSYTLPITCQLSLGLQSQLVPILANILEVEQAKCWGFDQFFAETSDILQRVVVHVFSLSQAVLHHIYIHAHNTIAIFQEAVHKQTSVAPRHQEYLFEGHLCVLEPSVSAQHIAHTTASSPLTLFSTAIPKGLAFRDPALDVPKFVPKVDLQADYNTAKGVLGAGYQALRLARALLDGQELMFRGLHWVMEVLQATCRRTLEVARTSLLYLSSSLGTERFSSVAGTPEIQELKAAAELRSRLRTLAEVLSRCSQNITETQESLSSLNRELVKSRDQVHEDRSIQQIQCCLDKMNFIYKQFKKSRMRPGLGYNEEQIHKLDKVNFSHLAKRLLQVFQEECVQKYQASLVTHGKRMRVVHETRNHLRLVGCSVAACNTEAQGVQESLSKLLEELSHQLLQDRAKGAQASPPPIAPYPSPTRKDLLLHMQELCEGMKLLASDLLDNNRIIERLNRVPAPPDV

[2] = target: T2, Serine/threonine-protein kinase Nek1 (Homo sapiens) (UniProt Q96PY6); conditions: at 0.1 µM
T2 sequence (whole entry): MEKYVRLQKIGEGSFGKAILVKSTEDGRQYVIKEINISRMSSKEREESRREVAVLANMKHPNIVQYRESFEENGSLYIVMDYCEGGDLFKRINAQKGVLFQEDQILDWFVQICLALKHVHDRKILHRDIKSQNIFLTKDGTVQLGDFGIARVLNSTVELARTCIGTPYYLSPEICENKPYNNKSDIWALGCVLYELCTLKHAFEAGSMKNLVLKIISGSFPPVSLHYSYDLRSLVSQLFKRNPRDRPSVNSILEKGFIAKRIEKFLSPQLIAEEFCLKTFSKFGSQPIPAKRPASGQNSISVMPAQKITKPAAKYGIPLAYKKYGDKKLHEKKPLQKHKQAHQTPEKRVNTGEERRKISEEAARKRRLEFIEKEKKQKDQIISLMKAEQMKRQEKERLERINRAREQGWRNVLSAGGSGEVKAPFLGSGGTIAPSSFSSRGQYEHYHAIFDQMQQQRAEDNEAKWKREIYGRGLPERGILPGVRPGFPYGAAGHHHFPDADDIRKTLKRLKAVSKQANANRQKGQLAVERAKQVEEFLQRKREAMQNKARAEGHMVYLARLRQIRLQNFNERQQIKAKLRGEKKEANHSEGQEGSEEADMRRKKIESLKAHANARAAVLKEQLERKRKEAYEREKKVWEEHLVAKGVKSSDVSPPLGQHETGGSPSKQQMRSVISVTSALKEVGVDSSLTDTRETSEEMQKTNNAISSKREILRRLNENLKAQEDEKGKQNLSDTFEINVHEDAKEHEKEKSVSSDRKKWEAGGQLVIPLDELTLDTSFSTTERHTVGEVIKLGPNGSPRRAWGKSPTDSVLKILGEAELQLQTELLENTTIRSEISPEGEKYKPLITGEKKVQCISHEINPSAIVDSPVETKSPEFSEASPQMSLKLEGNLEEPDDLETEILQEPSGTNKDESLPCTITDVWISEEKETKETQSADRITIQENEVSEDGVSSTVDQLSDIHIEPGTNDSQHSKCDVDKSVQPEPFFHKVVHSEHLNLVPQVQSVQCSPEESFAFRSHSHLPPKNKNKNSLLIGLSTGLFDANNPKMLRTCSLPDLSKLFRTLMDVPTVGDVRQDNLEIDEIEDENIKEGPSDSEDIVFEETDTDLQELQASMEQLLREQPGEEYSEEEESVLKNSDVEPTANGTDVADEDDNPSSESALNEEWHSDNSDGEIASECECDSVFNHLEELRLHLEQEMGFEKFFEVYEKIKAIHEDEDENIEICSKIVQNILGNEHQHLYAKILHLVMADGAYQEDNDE

[3] = target: T2, Serine/threonine-protein kinase Nek1 (Homo sapiens); conditions: at 1 µM
[4] = target: T3, Serine/threonine-protein kinase Nek2 (Homo sapiens) (UniProt P51955); conditions: at 0.1 µM
T3 sequence (whole entry): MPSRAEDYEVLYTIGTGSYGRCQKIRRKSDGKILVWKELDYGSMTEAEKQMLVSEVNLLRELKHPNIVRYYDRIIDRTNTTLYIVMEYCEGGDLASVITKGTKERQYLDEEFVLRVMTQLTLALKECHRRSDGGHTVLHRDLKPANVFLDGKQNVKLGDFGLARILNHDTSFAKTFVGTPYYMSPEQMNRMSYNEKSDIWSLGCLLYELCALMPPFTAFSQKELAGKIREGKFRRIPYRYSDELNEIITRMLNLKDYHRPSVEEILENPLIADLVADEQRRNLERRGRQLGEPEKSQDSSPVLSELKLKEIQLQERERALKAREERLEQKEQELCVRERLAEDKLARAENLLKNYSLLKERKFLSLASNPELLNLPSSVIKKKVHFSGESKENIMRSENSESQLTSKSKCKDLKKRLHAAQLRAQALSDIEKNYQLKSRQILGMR

[5] = target: T3, Serine/threonine-protein kinase Nek2 (Homo sapiens); conditions: at 1 µM
[6] = target: Serine/threonine-protein kinase Nek6 (Homo sapiens) (UniProt Q9HC98); conditions: at 0.1 µM
Sequence of Serine/threonine-protein kinase Nek6 (Homo sapiens) (Q9HC98 whole entry): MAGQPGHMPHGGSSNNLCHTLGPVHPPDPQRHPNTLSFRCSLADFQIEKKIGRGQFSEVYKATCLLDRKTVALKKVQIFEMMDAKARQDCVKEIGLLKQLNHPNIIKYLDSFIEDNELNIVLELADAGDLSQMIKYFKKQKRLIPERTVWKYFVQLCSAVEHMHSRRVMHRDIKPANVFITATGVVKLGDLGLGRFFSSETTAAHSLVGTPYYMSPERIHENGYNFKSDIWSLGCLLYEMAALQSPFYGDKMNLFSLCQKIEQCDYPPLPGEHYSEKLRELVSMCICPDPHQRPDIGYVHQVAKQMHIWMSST

[7] = target: Serine/threonine-protein kinase Nek6 (Homo sapiens) (UniProt Q9HC98); conditions: at 1 µM
[8] = target: Serine/threonine-protein kinase Nek7 (Homo sapiens) (UniProt Q8TDX7); conditions: at 0.1 µM
Sequence of Serine/threonine-protein kinase Nek7 (Homo sapiens) (Q8TDX7 whole entry, looked up): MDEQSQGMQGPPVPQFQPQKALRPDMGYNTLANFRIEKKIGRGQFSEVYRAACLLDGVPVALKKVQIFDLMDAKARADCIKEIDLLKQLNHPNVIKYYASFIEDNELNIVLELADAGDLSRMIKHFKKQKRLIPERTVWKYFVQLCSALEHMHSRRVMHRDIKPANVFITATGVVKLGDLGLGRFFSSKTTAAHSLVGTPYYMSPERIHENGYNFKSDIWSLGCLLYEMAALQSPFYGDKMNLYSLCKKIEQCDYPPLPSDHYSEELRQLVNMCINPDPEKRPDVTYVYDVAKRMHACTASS

[9] = target: Serine/threonine-protein kinase Nek7 (Homo sapiens) (UniProt Q8TDX7); conditions: at 1 µM
[10] = target: T4, Serine/threonine-protein kinase Nek9 (Homo sapiens) (UniProt Q8TD19); conditions: at 0.1 µM
T4 sequence (whole entry): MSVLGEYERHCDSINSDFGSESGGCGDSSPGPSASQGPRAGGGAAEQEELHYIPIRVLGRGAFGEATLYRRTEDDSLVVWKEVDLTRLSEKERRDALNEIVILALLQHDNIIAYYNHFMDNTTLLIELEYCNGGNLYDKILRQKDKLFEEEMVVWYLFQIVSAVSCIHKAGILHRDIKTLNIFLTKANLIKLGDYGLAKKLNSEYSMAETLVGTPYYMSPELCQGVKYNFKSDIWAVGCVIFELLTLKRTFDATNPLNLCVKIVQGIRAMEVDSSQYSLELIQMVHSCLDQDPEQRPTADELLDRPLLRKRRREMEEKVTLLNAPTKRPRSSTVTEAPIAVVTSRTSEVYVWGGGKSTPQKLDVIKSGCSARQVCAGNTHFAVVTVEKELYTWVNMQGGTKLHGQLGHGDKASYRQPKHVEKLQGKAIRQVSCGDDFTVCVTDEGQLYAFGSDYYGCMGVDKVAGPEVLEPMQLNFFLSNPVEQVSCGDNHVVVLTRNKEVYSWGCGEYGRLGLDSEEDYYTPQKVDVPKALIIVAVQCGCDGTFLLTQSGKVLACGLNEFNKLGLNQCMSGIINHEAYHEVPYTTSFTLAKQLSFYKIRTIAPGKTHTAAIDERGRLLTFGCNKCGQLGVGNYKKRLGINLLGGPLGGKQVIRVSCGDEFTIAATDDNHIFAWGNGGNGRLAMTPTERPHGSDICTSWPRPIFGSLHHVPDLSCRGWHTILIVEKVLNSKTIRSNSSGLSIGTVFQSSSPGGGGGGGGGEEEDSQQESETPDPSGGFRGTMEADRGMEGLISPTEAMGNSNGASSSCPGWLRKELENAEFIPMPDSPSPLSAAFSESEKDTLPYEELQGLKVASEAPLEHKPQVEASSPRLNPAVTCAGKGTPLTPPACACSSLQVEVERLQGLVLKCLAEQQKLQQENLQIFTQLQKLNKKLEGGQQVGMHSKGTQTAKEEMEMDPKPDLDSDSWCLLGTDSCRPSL

[11] = target: T4, Serine/threonine-protein kinase Nek9 (Homo sapiens); conditions: at 1 µM
[12] = target: Serine/threonine-protein kinase PLK1 (Homo sapiens) (UniProt P53350); conditions: at 0.1 µM
Sequence of Serine/threonine-protein kinase PLK1 (Homo sapiens) (P53350 whole entry): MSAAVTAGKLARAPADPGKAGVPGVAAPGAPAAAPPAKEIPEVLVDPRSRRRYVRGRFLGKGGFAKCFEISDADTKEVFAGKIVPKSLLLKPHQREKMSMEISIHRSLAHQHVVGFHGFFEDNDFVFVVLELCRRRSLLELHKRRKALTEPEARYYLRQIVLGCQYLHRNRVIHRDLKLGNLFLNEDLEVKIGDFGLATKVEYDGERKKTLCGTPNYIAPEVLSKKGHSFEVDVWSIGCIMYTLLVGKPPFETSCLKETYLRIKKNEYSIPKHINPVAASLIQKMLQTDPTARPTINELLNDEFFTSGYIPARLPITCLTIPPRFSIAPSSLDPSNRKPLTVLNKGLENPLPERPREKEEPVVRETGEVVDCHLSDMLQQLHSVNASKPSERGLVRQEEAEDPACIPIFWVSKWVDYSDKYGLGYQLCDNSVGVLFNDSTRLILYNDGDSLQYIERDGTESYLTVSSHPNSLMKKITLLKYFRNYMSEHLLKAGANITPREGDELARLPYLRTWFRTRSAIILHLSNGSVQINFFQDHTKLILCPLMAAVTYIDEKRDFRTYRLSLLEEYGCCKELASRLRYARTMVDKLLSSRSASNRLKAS

[13] = target: Serine/threonine-protein kinase PLK1 (Homo sapiens) (UniProt P53350); conditions: at 1 µM
[14] = target: T5, Dual specificity protein kinase TTK (Homo sapiens) (UniProt P33981); conditions: at 0.1 µM
T5 sequence (whole entry): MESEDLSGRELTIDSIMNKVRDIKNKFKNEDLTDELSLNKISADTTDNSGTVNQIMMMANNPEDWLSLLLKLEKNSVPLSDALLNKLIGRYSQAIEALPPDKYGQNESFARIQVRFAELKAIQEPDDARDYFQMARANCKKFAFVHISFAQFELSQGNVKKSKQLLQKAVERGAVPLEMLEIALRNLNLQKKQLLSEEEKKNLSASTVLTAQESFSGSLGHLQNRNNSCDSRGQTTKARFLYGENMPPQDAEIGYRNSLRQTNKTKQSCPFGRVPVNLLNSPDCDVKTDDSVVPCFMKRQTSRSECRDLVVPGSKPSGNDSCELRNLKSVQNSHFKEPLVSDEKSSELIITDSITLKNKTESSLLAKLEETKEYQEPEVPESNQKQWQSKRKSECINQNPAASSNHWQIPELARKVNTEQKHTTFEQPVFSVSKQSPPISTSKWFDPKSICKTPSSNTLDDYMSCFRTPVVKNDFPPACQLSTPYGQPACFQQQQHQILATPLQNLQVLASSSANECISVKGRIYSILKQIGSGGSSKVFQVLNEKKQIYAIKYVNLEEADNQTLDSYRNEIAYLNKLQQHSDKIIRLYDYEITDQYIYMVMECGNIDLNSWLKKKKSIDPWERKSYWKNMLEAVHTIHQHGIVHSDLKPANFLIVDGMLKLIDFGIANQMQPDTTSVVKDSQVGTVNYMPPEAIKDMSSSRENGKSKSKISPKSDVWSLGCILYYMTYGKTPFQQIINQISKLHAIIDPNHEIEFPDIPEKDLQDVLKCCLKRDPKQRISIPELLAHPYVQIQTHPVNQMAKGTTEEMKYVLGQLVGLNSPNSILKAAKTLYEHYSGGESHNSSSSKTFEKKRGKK

[15] = tested on: T6, Receptor-type tyrosine-protein kinase FLT3 (Homo sapiens), P36888 [D835Y]; conditions: at 1 µM
T6 sequence (whole entry): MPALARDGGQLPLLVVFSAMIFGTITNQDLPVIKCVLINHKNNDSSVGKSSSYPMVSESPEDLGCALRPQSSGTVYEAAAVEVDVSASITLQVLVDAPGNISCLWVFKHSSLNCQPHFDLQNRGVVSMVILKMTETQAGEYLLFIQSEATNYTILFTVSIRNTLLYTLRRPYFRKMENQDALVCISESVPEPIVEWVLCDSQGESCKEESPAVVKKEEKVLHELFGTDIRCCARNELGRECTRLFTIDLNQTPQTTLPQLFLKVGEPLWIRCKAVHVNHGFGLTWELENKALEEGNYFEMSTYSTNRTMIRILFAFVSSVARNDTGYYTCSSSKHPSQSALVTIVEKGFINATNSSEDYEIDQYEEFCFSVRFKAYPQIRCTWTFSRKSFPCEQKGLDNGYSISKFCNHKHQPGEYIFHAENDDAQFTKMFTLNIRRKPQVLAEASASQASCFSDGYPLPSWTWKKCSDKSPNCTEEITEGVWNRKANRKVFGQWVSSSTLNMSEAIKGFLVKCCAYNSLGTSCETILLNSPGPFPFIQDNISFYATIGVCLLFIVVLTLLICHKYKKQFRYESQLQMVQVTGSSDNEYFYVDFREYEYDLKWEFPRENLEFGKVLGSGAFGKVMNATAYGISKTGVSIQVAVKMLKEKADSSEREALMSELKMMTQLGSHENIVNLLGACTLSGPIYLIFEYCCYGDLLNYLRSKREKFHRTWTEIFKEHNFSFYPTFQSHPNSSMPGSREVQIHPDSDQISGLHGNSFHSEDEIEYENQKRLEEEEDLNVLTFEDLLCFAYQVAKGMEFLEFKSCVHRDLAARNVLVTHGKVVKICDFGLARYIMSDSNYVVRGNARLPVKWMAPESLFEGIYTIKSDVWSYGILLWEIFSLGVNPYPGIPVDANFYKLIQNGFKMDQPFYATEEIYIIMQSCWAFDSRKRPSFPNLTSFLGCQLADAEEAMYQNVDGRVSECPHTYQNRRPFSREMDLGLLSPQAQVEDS

[16] = target: Vascular endothelial growth factor receptor 3 (Homo sapiens) (UniProt P35916); conditions: at 0.1 µM
Sequence of Vascular endothelial growth factor receptor 3 (Homo sapiens) (P35916 whole entry): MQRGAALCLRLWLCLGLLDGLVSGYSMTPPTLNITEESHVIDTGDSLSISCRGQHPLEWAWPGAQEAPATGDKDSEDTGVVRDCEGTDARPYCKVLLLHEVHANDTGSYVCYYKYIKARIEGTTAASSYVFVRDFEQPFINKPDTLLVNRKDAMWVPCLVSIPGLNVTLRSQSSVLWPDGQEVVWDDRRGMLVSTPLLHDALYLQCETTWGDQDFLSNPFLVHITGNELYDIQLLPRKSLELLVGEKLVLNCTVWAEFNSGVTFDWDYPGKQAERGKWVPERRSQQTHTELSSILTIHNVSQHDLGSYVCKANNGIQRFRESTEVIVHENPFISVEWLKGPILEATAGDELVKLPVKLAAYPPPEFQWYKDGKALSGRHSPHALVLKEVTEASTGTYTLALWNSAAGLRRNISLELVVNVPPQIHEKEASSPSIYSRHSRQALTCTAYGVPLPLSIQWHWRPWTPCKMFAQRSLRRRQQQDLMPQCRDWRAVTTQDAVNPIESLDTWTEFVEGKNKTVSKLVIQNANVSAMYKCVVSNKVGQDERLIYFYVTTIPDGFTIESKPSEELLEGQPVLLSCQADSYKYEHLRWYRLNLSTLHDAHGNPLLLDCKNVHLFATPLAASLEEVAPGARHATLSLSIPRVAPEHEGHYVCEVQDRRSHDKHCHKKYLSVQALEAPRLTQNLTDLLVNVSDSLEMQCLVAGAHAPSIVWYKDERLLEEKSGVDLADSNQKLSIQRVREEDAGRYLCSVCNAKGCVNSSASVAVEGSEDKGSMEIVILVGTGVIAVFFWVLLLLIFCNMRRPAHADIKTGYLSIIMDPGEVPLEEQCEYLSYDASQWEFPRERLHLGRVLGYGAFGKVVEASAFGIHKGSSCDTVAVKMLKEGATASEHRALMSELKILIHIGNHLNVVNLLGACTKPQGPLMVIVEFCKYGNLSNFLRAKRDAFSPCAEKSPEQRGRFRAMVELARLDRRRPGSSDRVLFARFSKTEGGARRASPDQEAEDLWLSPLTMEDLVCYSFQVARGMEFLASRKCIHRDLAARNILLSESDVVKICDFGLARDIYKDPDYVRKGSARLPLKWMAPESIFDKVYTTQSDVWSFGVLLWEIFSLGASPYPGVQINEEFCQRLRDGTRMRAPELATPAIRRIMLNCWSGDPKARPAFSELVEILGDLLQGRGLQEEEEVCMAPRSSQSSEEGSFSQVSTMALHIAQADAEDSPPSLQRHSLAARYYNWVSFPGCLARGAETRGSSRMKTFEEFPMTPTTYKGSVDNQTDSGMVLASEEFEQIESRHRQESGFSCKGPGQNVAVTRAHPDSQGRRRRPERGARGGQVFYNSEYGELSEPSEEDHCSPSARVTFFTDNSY

[17] = target: Vascular endothelial growth factor receptor 3 (Homo sapiens) (UniProt P35916); conditions: at 1 µM
[18] = target: Macrophage colony-stimulating factor 1 receptor (Homo sapiens) (UniProt P07333); conditions: at 0.1 µM
Sequence of Macrophage colony-stimulating factor 1 receptor (Homo sapiens) (P07333 whole entry): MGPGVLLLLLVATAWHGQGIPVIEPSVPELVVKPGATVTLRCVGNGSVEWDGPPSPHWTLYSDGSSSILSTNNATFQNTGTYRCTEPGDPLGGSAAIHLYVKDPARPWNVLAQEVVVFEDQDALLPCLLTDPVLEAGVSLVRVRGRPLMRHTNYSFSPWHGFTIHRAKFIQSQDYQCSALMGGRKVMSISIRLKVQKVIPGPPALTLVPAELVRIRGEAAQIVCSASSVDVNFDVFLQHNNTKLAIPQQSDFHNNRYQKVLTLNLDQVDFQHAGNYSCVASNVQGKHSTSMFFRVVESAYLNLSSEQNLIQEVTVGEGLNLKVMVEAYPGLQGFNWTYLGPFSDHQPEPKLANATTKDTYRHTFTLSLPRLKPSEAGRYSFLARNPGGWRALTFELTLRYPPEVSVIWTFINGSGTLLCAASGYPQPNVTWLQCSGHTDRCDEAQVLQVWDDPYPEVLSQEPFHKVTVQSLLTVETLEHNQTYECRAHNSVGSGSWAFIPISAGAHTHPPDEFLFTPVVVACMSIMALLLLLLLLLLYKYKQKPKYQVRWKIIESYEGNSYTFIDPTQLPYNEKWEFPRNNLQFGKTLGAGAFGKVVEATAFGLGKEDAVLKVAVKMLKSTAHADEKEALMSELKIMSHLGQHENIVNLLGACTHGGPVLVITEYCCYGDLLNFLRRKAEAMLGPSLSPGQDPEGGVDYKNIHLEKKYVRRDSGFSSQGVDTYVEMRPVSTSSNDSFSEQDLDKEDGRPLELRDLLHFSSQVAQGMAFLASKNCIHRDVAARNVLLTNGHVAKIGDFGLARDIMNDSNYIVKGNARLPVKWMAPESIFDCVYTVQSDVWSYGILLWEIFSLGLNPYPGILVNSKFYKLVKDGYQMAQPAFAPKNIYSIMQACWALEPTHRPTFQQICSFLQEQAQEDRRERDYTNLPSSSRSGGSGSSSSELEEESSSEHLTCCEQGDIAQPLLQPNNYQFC

[19] = target: Macrophage colony-stimulating factor 1 receptor (Homo sapiens) (UniProt P07333); conditions: at 1 µM
[20] = target: Tyrosine-protein kinase Fyn (Homo sapiens) (UniProt P06241); conditions: at 0.1 µM
Sequence of Tyrosine-protein kinase Fyn (Homo sapiens) (P06241 2-537 limits assumed): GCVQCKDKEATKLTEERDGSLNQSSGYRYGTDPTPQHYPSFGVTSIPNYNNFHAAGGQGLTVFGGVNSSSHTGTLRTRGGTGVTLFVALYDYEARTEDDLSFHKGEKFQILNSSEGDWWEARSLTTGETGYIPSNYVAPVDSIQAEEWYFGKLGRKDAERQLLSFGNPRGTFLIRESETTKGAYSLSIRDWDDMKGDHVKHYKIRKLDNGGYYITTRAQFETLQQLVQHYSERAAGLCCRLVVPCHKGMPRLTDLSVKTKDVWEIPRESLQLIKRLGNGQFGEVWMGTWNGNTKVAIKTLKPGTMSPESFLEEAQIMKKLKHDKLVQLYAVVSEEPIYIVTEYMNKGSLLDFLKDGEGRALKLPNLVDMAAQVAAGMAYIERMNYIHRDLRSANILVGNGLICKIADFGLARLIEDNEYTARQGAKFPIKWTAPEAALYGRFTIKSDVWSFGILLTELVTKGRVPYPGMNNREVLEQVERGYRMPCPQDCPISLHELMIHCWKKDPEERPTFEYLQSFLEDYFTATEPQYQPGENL

Row | Structure (SMILES) | inhibition [1] [%] | inhibition [2] [%] | inhibition [3] [%] | inhibition [4] [%] | inhibition [5] [%] | inhibition [6] [%] | inhibition [7] [%] | inhibition [8] [%] | inhibition [9] [%] | inhibition [10] [%] | inhibition [11] [%] | inhibition [12] [%] | inhibition [13] [%] | inhibition [14] [%] | inhibition [15] [%] | inhibition [16] [%] | inhibition [17] [%] | inhibition [18] [%] | inhibition [19] [%] | inhibition [20] [%]
1 | COc1cc(N2CCN(C(C)C)CC2)ccc1Nc1nc(Nc2ccc(F)cc2C(N)=O)c2cc[nH]c2n1 | 4.36 | 3.16 | 11.2 | 3.34 | 2.89 | 2.32 | 5.57 | 2.07 | 7.1 | 4.13 | 13.5 | 16 | 64.8 | 83 | 40.7 | 3.45 | 2.68 | 11.7 | 48.1 | 2.48
2 | CN(C)CCOc1ccc(-c2nc(-c3ccncc3)c(-c3ccc4c(c3)CC/C4=N\O)[nH]2)cc1 | 7.42 | 0.81 | 5.31 | 2.72 | 4.52 | 3.81 | 0.68 | 1.62 | 2.67 | 4.08 | 4.4 | 2.08 | 2.04 | 6.91 | 7.87 | 1.85 | 3.47 | -1.89 | 4.02 | 0.02
3 | Fc1ccc(-c2nn3ncccc3c2-c2ccnc(Nc3ccc4c(c3)OCCO4)n2)cc1 | 7.06 | 2.45 | 1.02 | 5.03 | 4.48 | 0.64 | 3.68 | 6.98 | 4.83 | 6.56 | 12 | 3.5 | 28.8 | 8.44 | 2.87 | 7.5 | 47.7 | 14.4 | 59.1 | 47
